Experimental data reported in ChEMBL document CHEMBL3988442, “University of Dundee, Small-Polar-MMV Screening Library” (2021).

Tests used:
[1] = biological target: T1, Aspartate--tRNA(Asp/Asn) ligase (Mycobacterium tuberculosis (strain ATCC 25618 / H37Rv)) (UniProt P9WFW3); assay: Assay for Asp RNA synthetase-1 from Mycobacterium tuberculosis; type: functional; design: scale not given: direction of the effect not stated beside the values; conditions: 30 µM; further: in the data most compounds retested in dose-response had high values
T1 sequence (whole entry): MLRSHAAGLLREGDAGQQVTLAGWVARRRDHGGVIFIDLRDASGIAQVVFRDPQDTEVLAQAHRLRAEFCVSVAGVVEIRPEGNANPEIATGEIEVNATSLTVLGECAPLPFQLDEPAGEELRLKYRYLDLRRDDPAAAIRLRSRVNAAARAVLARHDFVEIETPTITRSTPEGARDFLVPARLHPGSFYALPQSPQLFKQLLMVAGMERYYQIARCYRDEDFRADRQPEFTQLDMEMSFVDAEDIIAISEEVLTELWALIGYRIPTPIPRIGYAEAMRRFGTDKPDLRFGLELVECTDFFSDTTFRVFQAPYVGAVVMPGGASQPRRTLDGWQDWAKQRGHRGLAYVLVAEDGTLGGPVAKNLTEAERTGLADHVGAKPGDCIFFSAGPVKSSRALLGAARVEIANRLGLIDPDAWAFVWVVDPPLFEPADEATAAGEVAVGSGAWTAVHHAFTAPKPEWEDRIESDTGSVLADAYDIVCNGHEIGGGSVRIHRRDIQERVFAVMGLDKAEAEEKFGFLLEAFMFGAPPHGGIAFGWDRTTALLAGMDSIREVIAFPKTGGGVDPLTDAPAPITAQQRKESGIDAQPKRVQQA

[2] = biological target: Shiga toxin 2 (Escherichia coli O157:H7) (UniProt P09385+P09386); assay: E. coli 0.157:H7 Shiga Toxin SOP - stx2 screening assay; type: functional; design: scale not given: direction of the effect not stated beside the values; conditions: 30 µM

Structure (SMILES) | Percent Effect [1] | Percent Effect [2]
O=C(COCc1ccccc1Cl)N1CCCC(n2cccn2)C1 (centres undefined) | -1.04% | 20%
FC(F)(F)Cn1ccnc1CN1CCCC1c1noc(C2CC2)n1 (centres undefined) | 11.5% | -34%
Cc1cc(NC(=O)CN2CCc3cnc(C)nc3C2)on1 | -1.18% | -34.7%
O=C(NCCO)c1ccn(-c2ccc3ccccn23)n1 | 2.94% | -37%
Cc1csc(N2CCCN(C(=O)c3cnns3)CC2)n1 | 1.66% | -7.36%
OC(COc1ccccc1)CN1CCc2c(ncn2C2CC2)C1 (centres undefined) | -7.92% | -25.6%
COc1ccc(CCC(=O)N2CCCC2Cn2cc(C)cn2)cc1F (centres undefined) | -1.15% | 18.7%
CN(CC1CCCO1)C1CCN(CCc2ccccn2)CC1 (centres undefined) | 3.12% | -6.44%
COc1cccc(C2CCCN2Cc2nc3c(cnn3C)c(=O)[nH]2)c1 (centres undefined) | -4.03% | -6.96%
CC(C)(C)c1n[nH]c(C2CN(C(=O)c3cc(Cl)c[nH]3)CCO2)n1 (centres undefined) | -4.97% | 0.626%
NC(=O)NCC1CCCCN1C(=O)c1cccc(C(F)(F)F)c1 (centres undefined) | 2.58% | 11.1%
Cc1nc(CN2CCC3(CC2)NC(=O)CC3c2ccccc2)cs1 (centres undefined) | -5.35% | 7.78%
O=C(NC[C@]12COC[C@H]1CN(C1CCOCC1)C2)c1ccco1 | 1.57% | -3.12%
CCc1ccc(C(=O)Nc2ccc(CC3CC(=O)NC3=O)cc2)cc1 (centres undefined) | 7.7% | -36.3%
CCN(CC)S(=O)(=O)N1CCCC(c2cccc(C(=O)O)c2)C1 (centres undefined) | -1.97% | 9.71%
CN1CCN(C(=O)[C@@H]2CCO[C@@H]3CCN(c4ncccn4)C[C@@H]32)CC1 | 5.45% | -16.6%
Cc1nn(C)c(C)c1CC(=O)N1CCC(Nc2cccnn2)CC1 | -1.68% | -23.4%
